Shown are actives, neighbours in structure and some others; about 7.4% of the full set was active somewhere.
HEK293 viab: GF-AFC viability counterscreen for inhibitors of alpha-synuclein gene (SNCA) expression; HEK-293-SNCA-luc viability, GF-AFC fluorescence, 24 h; Potency, µM (series often up to 57.1 µM), without a hit: top-dose activity change, negative = cytotoxicity, actives largely listed as cytotoxic; hit rate 0.12% among 150,000; AID 1671193, 2021;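 also: 0% = DMSO-treated cells and -100% = medium-only wells without cells; nearly all actives have a fitted effect of over 30% in size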
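Cytotoxicity counterscreen: after 24 h compound treatment of genome-edited SNCA-luciferase HEK-293 cells, live-cell protease substrate GF-AFC read by fluorescence after 30 min; activity scaled between DMSO (0%) and medium-only (-100%), curves Hill-fitted.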
HEK293 tox: Cytotoxic Profiling in HEK 293 Cell Line of Diverse Libraries Using Quantitative High-Throughput Screening | HEK 293 viability, ATP luminescence (CellTiter-Glo), 48-72 h | Potency, µM (titrated, usually from 115 µM), for inactives: top-dose activity change, negative = cytotoxicity, most hits filed as inhibitors | hit rate 6.6% among 94,000 | AID 1345083, 2018; also: nearly all actives have a fitted effect of over 60% in size
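HEK 293 seeded at 250 cells/well receive compound via pintool. After 48 or 72 hr at 37 degree Celsius, 5% CO2 and 95% humidity, CellTiter-Glo is dispensed and luminescence read following 10 min at room temperature.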
SNCA expr inh: Primary qHTS assay for inhibitors of alpha-synuclein gene (SNCA) expression | Potency, µM (doses to about 57.2 µM), without a hit: at the top dose activity change, negative = inhibition, actives largely listed as inhibitors | HEK-293 SNCA-luciferase knock-in, luminescence, 24 h | hit rate 0.17% among 140,000;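 also: plate controls were DMSO cells for no effect and cell-free wells for full effect; nearly all actives have a fitted effect of over 45% in size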
hNpr1 antagonist: Natriuretic polypeptide receptor (hNpr1) antagonism - Primary qHTS; Atrial natriuretic peptide receptor 1 (Homo sapiens), P16066; HEK293 hNpr1 GloSensor cGMP, ANP-stimulated luminescence; hit rate 1.6% among 76,000; AID 1347048, 2019; Potency, µM (titrated, usually from 46.3 µM), for inactives: at the highest dose activity change, negative = inhibition, most hits filed as inhibitors; calls by dose curve; also: nearly all actives have a fitted effect of over 60% in size
Target sequence (P16066 whole entry, looked up): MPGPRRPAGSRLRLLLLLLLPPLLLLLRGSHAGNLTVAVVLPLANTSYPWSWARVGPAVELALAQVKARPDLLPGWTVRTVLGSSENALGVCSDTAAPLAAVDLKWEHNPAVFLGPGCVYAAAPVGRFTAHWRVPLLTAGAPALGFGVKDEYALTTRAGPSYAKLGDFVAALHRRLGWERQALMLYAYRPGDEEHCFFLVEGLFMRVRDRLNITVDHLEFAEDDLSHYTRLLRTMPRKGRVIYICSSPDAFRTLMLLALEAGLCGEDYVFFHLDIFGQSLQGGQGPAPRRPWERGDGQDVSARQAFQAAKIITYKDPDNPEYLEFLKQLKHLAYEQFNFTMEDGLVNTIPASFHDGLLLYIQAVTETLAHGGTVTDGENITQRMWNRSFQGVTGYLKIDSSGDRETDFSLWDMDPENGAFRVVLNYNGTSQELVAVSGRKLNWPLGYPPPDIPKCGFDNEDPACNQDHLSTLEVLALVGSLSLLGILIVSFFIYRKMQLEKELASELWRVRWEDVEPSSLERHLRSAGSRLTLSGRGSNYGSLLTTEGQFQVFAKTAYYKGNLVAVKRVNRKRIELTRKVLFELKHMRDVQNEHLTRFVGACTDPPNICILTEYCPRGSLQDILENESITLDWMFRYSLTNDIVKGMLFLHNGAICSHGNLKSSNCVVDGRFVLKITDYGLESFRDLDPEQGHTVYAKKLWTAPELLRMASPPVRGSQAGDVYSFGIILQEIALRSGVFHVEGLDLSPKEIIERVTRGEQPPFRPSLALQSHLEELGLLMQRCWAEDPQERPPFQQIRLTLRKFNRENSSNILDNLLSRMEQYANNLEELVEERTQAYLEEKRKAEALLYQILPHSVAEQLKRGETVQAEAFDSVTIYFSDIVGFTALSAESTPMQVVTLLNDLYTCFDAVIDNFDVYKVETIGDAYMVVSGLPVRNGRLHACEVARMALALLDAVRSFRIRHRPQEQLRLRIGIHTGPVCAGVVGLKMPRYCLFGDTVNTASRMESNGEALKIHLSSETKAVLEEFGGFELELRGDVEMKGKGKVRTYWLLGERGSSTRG
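HEK293 cells stably expressing human Npr1 and cGMP GloSensor pGS-40F, loaded 2 h with 2% GloSensor reagent, given compound 30 min at room temperature. Luminescence read before and 20 min after 0.1 nM hNppA.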
NIH3T3 tox: Cytotoxic Profiling in NIH 3T3 Cell Line of Diverse Libraries Using Quantitative High-Throughput Screening; NIH 3T3 viability, CellTiter-Glo ATP luminescence, 48-72 h; Potency, µM (doses to about 96.7 µM), inactives show at the highest dose activity change, negative = cytotoxicity, hits mostly inhibitors; hit rate 4.3% among 94,000; AID 1345082, 2018; also: nearly all actives have a fitted effect of over 55% in size
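Cytotoxicity is measured as loss of cellular ATP: NIH 3T3 cells (400/well) are exposed to compound for 48 or 72 hr at 37 °C, then CellTiter-Glo luminescence is imaged after 10 min at room temperature.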
FLuc inh: Firefly luciferase inhibition profiling of diverse chemical library using quantitative high-throughput screening; purified P. pyralis luciferase, luminescence, biochemical; Potency, µM (doses to about 115 µM), actives largely listed as inhibitors; hit rate 2.5% among 76,000; also: nearly all actives have a fitted effect of over 65% in size
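Cell-free enzyme assay, 10nM P. pyralis luciferase, luciferin and ATP each at 10uM. Inhibition profiled over a 6-point titration, read as luminescence.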
Numbers without * were called inactive; i = inactive; ? = inconclusive; / = no result shown; [ ] = dose if it differs, or a comment. Unless noted, calls follow the shape of the dose curve; as a rule, active = well fitted curve in the direction sought with a large enough effect; inconclusive = small, poorly fitted or top-dose-only effect, or another doubt; inactive = no such curve, though single readings can be large; an effect the other way counts as inactive or inconclusive. Unless noted, % is scaled to controls: 0 for no effect and ±100 for the full control effect; potency is read from the fitted curve at half-maximal effect.

SMILES	HEK293 viab	HEK293 tox	SNCA expr inh	hNpr1 antagonist	NIH3T3 tox	FLuc inh
CCc1ccc(NC(=O)Cn2c(-c3cccc(Cl)c3)nc(C)c(CCO)c2=O)cc1	-25%	28µM*	-1%	0%	?	i
COc1ccc(OCc2cc(C(=O)NCCc3nc(C)c(C)s3)no2)c(Cl)c1	6%	32µM*	4%	0%	?	?
O=C(Cc1ccc(F)cc1)N1CCC2(CC1)CC(c1cccc(C(F)(F)F)c1)=NO2	/	50µM*	/	/	40µM*	/
COc1ccc(-c2[nH]nc3ncc(-c4ccc([S+](C)(=O)[O-])cc4)nc23)cc1F	?	?	-61%[87.6 µM]	-6%[70.6 µM]	?	i
C[C@@H](N)C(=O)N1CCC(C(=O)Nc2cccc(-c3cccc(Cl)c3)c2)CC1	-1%	40µM*	5%	4%	28µM*	i
COc1ccccc1-c1cccc(CN2CCC(NC(=O)Cc3ccc(C(F)(F)F)cc3)CC2)c1	-26%	11µM*	-24%	/	11µM*	/
O=C1CCCCCN1C1CCN(Cc2cccc3ccccc23)CC1	4%[87.6 µM]	79µM*	-22%[87.6 µM]	2%[70.6 µM]	79µM*	i
Cc1ccc(C(=O)N[C@H]2C[C@@H](c3nc(-c4ccc(C)cc4)no3)N(C)C2)cc1	-5%[87.6 µM]	-1%[172 µM]	0%[87.6 µM]	2%[70.6 µM]	-13%[174 µM]	i
O=C(Nc1cccc(F)c1)N1CCC(Oc2ccccc2-c2nc(-c3ccncc3)no2)C1 (stereo not given)	-16%	?	2%	-1%	?	i
COCCn1ccc2c(C3=CCOCC3)nc(-c3cccc4cn[nH]c34)cc21	-23%[87.6 µM]	79µM*	6%[87.6 µM]	-16%[70.6 µM]	?	i
O=C1Nc2ccccc2CN(C/C=C/c2ccccc2)C12CCNC2 (stereo not given)	-7%	?	8%	/	25µM*	/
CCC[C@H](N)C(=O)N1CCC(c2cc(N3CCOCC3)nc(C)n2)CC1	-27%	?	-22%	-2%	?	i
Cc1ccc(C(=O)N[C@H]2CO[C@H]3[C@@H]2OC[C@@H]3Nc2nccc(C(C)(C)C)n2)cc1	-14%[87.6 µM]	63µM*	-9%[87.6 µM]	?	?	?
COc1cccc(-c2ccc(C(=O)N3CCC(N[S+](=O)([O-])c4cccs4)CC3)cc2)c1	-12%[12.5 µM]	18µM*	3%	/	16µM*	/
Cc1nn2c(c1-c1ccccc1N1CCCC1)N(C(=O)c1cccc(N(C)C)c1)CCC2	-30%[87.6 µM]	89µM*	?	-5%[70.6 µM]	?	i
Cc1cc(C[C@@H]2COC[C@@H]2NC(=O)CN2CCN(c3ncccn3)CC2)on1	-1%	2%	1%	6%	1%	i
COc1cccc(-c2cc(C3CCN(C(=O)Nc4cccc(C)c4)CC3)[nH]n2)c1	-6%	?	4%	-23%	?	?
Cc1ccc(CNC(=O)CCc2nc(C3CCCN3S(C)(=O)=O)no2)o1 (stereo not given)	-9%	i	1%	/	-17%	/
CCNC(=O)O[C@@H]1CC[C@]2(C)C(CC[C@@H](O)[C@H]2CC(=O)NCc2cc(F)cc(F)c2)[C@]1(C)CO (stereo not given in full)	6%	-2%	-17%	-10%	?	i
COc1ccc(-c2cc(C(=O)NCc3cccc(C(F)(F)F)c3)c3cnn(C)c3n2)cc1	1%	35µM*	-3%	/	32µM*	/
CCCN(C)c1nccnc1OC1CCN(C(=O)c2ccc(OC)nc2OC)C1 (stereo not given)	-15%	?	181%	-21%	-8%	22µM*
CN1CCC(Cc2ccc(C(=O)N3CCCC3)cc2)CC1	-3%	-8%	-16%	-3%	0%	i
COCCCn1c(C)cnc1C1CCN(C(=O)NCc2ccc(C)cc2)C1 (stereo not given)	-8%	-25%	10%	0%	-29%	i
COc1ccc(Cn2c(=O)c(C(=O)N3CCN([S+](=O)([O-])c4ccccc4)CC3)nc3cccnc32)cc1	6%	-1%	-6%	/	-23%	/
Cc1cnc(C2CC2)n1CC1CCN(C(=O)C(C)C)CC1	14%	i	14%	0%	i	i
SMILES	HEK293 viab	HEK293 tox	SNCA expr inh	hNpr1 antagonist	NIH3T3 tox	FLuc inh
O=C1NCCCCCCN(Cc2cccc(F)c2)[C@H]2CCC[C@@H]12	-9%	79µM*	?	-15%	?	i
Cc1ccc([S+](=O)([O-])NC2CCN(c3ccc4nnc(-c5ccccc5)n4n3)CC2)cc1	/	40µM*	/	/	?	/
CC1=C[C@@H](CNCc2ccco2)[C@H](C(C)C)C[C@H]1Cc1nnc(C(C)(C)C)o1	-27%[87.6 µM]	63µM*	?	1%[70.6 µM]	100µM*	i
Cc1oc(-c2ccc(OC(C)C)cc2)nc1Cn1ccn2nc3c(c2c1=O)CCCC3	-6%	8.9µM*	-16%	2%	?	i
CCOc1ccc(CC(=O)N2CC(c3nnc(-c4ccncc4)o3)C3(CCOCC3)C2)cc1 (stereo not given)	-11%	-19%	-5%	-1%	-20%	i
CNC(=O)[C@@H]1C[C@@H](n2cc(CN(C)C(=O)c3cc4ccccc4s3)nn2)CN1	6%	-16%	-20%	-1%	-17%	i
Cc1ccc(-n2nc(-c3c(C)nc4scc(CC(=O)NCc5ccco5)n4c3=O)cc2C)cc1	3%	?	-9%	4%	-4%	i
Cc1cnc(C(=O)N[C@@H]2CCC[C@@H]2C(=O)NCCCn2cccn2)cn1	2%	-4%	3%	-5%	-5%	i
CCn1cc(-c2ccc(Cl)cc2)cc1C(=O)N1CCCN(C)CC1	4%	25µM*	11%	-9%	18µM*	i
COc1cccc(CN2CCNc3cc(-c4ccccc4)ncc3C2)c1	?	?	-30%[87.6 µM]	-1%[70.6 µM]	?	40µM*
O=C(NCc1ccc(F)cc1)c1cc(-c2cnccc2Cl)c2cccn2n1	-19%	-22%	52%	/	?	/
Cc1ccccc1Cn1cc(-c2ccncc2)cc1C(=O)NC1CC1	7%	?	6%	1%	?	i
CCC(=O)N1CCCCCCN(C)C(=O)[C@@H]2CCC[C@@H]21	3%	-9%	4%	-6%	-5%	i

Source: PubChem
